Data from PubChem BioAssay (Tox21).
Inconclusive results are not listed. Calls of active or inactive are those of the source. Unless noted, the call rests on the fitted dose curve; in most records, active means well fitted curve in the direction sought with a large enough effect in the repeat runs; inconclusive means weak or mixed curves; inactive means no such curve, though single readings can be large; an effect the other way counts as inactive or inconclusive.

Assays:
[1] = qHTS assay to identify small molecule antagonists of the sonic hedgehog signaling (Shh) pathway (AID 1259369; calls by dose curve; further: nearly all actives have a fitted effect of over 45% in size; further: potency means the concentration at half of the fitted maximal effect)
Procedure, shortened: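 For antagonist detection, the reporter line received test compounds together with conditioned medium, incubated 24hr at 37 C, 5% CO2, then luminescence was recorded following 30min room-temperature luciferase reagent incubation.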

[2] = qHTS assay to identify small molecule agonists of the androgen receptor (AR) signaling pathway in the presence of an antagonist - cell viability counter screen (AID 1259379); further: nearly all actives have a fitted effect of over 25% in size; further: potency means the concentration at half of the fitted maximal effect
Procedure, shortened: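 Seed MDA-kb2 at 3,000 cells/well; incubate 5 hr, 37C, 0% CO2. Add nilutamide to 3.0uM final, then pin compounds at 15 concentrations. Incubate 16 hr. Add CellTiter-Fluor at 15 hr, read fluorescence after 1 hr.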

[3] = qHTS assay to identify small molecule agonists of the estrogen receptor beta (ER-beta) signaling pathway - cell viability counter screen (AID 1259380); further: nearly all actives have a fitted effect of over 30% in size; further: potency means the concentration at half of the fitted maximal effect
Procedure, shortened: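 CellTiter-Glo read, 30 min RT, same wells as bla assay; cells ER-beta-UAS-bla HEK293T; 16 hr compound, 37C; medium 2% charcoal-stripped FBS.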

[4] = qHTS assay to identify small molecule antagonists of the estrogen receptor beta (ER-beta) signaling pathway - cell viability counter screen (AID 1259382); further: nearly all actives have a fitted effect of over 55% in size; further: potency means the concentration at half of the fitted maximal effect
Procedure, shortened: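 In this multiplexed counter screen, cells were seeded at 2,000 per well in medium with 2% charcoal-stripped FBS and incubated 6 hr before compound and 1nM final E2 were added. Sixteen hours later, ATP-based luminescence reported viability.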

[5] = molecular target: Estrogen receptor (Homo sapiens) (UniProt P03372); test: qHTS assay to identify small molecule agonists of the estrogen receptor alpha (ER-alpha) signaling pathway in the presence of an antagonist (AID 1259383; calls by dose curve; further: top concentration of the series differs between compounds; nearly all actives have a fitted effect of over 15% in size)
Procedure, shortened: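 Stably transfected VM7Luc4E2 reporter cells, kept 5 days in charcoal-stripped serum, received ICI-182,780 at 10.0nM final before compound addition. Following 22hr incubation at 37C and 5% CO2, luciferase signal was read by luminescence.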

[6] = qHTS assay to identify small molecule agonists or antagonists of the thyroid stimulating hormone receptor (TSHR) signaling pathway - wild type cell line counter screen (AID 1259384; calls by dose curve)
Procedure, shortened: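 Counter screen in untransfected Hek293: compounds (15-point titration, triplicate) plus phosphodiesterase inhibitor Ro20-1724 added after 18 h plating; 30 min RT. Intracellular cAMP via competitive d2/cryptate immunoassay, 1 h incubation.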

[7] = molecular target: Thyrotropin receptor (Homo sapiens) (UniProt P16473); test: qHTS assay to identify small molecule antagonists of the thyroid stimulating hormone receptor (TSHR) signaling pathway (AID 1259385; calls by dose curve; further: nearly all actives have a fitted effect of over 20% in size; further: potency means the concentration at half of the fitted maximal effect)
Procedure, shortened: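 Antagonist mode: compound-treated TSHR-expressing HEK293 cells were stimulated with 1.5 ng/mL TSH (final) in presence of Ro20-1724 for 30 min at RT. HTRF cAMP detection after 1 h; each compound tested at 15 concentrations, triplicate.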

[8] = qHTS assay to identify small molecule agonists of the estrogen receptor alpha (ER-alpha) signaling pathway in the presence of an antagonist - cell viability counter screen (AID 1259386);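 further: cells exposed to compounds for 22 h at 37 °C before the viability read; nearly all actives have a fitted effect of over 30% in size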; further: potency means the concentration at half of the fitted maximal effect
Procedure, shortened: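 Viability counter screen using VM7Luc4E2 (full-length ER-alpha, four ERE-luciferase). The cells were treated with compounds alongside ICI-182,780 10.0nM for 22hr, and live-cell protease fluorescence was quantified with CellTiter-Fluor.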

[9] = molecular target: Progesterone receptor (Homo sapiens) (UniProt P06401); test: qHTS assay to identify small molecule agonists of the progesterone receptor (PR) signaling pathway (AID 1346784; calls by dose curve; further: nearly all actives have a fitted effect of over 30% in size)
Procedure, shortened: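 Compounds were tested for PR agonism in HEK 293T cells bearing a beta-lactamase gene under UAS control. Treatment lasted 16 hr at 37C; signal came from fluorescence of a FRET substrate.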

[10] = qHTS assay to identify small molecule antagonists of the progesterone receptor (PR) signaling pathway - cell viability counter screen (AID 1346798); further: nearly all actives have a fitted effect of over 50% in size; further: potency means the concentration at half of the fitted maximal effect
Procedure, shortened: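 Following a 4 hr attachment, PR-UAS-bla HEK293T cells in charcoal-stripped FBS medium were exposed to compounds with R5020 for 16 hr; CellTiter-Glo was added and luminescence read after 30 min at room temperature.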

[11] = qHTS assay to identify small molecule agonists of the progesterone receptor (PR) signaling pathway - cell viability counter screen (AID 1346799; calls by dose curve; further: nearly all actives have a fitted effect of over 45% in size; further: potency means the concentration at half of the fitted maximal effect)
Procedure, shortened: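 Here, 3,000 PR-UAS-bla HEK293T cells per well were treated with compounds for 16 hr after a 6 hr preincubation at 37C and 5% CO2; cell viability is the CellTiter-Glo luminescence signal.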

[12] = qHTS assay to identify small molecule antagonists of the TGF-beta/Smad signaling pathway - cell viability counter screen (AID 1346824); further: nearly all actives have a fitted effect of over 50% in size; further: potency means the concentration at half of the fitted maximal effect
Procedure, shortened: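 Cytotoxicity counter-screen run in the same wells as the beta-lactamase Smad reporter read: CellTiter-Glo luminescence after 30 min at room temperature. HEK 293T SBE-bla cells had 5 hr compound exposure at 37 C with TGF-beta1 (0.25 ng/mL stock).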

[13] = qHTS assay to identify small molecule agonists of the TGF-beta/Smad signaling pathway - cell viability counter screen (AID 1346829); further: nearly all actives have a fitted effect of over 45% in size; further: potency means the concentration at half of the fitted maximal effect
Procedure, shortened: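 After overnight seating at 37 C and 5% CO2, reporter cells got compounds for 5 hr and FRET substrate for 2 hr; cell viability then came from CellTiter-Glo luminescence.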

[14] = qHTS assay to identify small molecule agonists of the TGF-beta/Smad signaling pathway (AID 1346859; active means well fitted activation curve with a large enough effect in the signal ratio in the repeat runs, not every such curve was filed as active; the % refers to the signal ratio; further: series mostly up to about 77 µM)
Procedure, shortened: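 Each well held 4,000 SBE-bla HEK 293T cells incubated overnight before compound addition; 5 hr later the cleavable FRET substrate went on for 2 hr at room temperature, and fluorescence was read at two emissions.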

[15] = molecular target: Thyrotropin-releasing hormone receptor (Homo sapiens) (UniProt P34981); test: qHTS assay to identify small molecule antagonists of the thyrotropin-releasing hormone receptor (TRHR) signaling pathway (AID 1346877; active means well fitted inhibition curve with a large enough effect in the repeat runs, not every such curve was filed as active; further: series mostly up to about 51 µM)
Procedure, shortened: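 Following an 18 h incubation at 37 °C and a 2 h calcium dye load, TRHR-HEK293 cells were exposed to compound (5 min, room temperature) and challenged with TRH, 1 nM final.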

[16] = molecular target: Thyrotropin-releasing hormone receptor (Homo sapiens) (UniProt P34981); test: qHTS assay to identify small molecule agonists of the thyrotropin-releasing hormone receptor (TRHR) signaling pathway (AID 1346891; calls by dose curve; further: series mostly up to about 58 µM)
Procedure, shortened: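 Screening of agonists relied on calcium signalling in HEK293 cells expressing human TRHR: dye loading 2 h at 37 °C preceded compound addition and a 3-min fluorescence time course.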

[17] = molecular target: Androgen receptor (Homo sapiens) (UniProt P10275); test: qHTS assay to identify small molecule agonists of the androgen receptor (AR) signaling pathway in the presence of an antagonist (AID 1259381; calls by dose curve; further: nearly all actives have a fitted effect of over 15% in size; further: potency means the concentration at half of the fitted maximal effect)
Procedure, shortened: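 Test compounds at 15 concentrations were incubated for 16hr with MDA-kb2 reporter cells in presence of 3.0uM nilutamide (final). Signal: ONE-Glo luciferase luminescence.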

[18] = molecular target: Progesterone receptor (Homo sapiens) (UniProt P06401); test: qHTS assay to identify small molecule antagonists of the progesterone receptor (PR) signaling pathway (AID 1346795; active means well fitted inhibition curve with a large enough effect in the signal ratio in the repeat runs, not every such curve was filed as active; the % refers to the signal ratio)
Procedure, shortened: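 In HEK293T cells bearing the PR-UAS-bla reporter, compound effects on promegestone-driven (1 nM) beta-lactamase expression are assessed after 16 hr using a fluorescent FRET substrate incubated 2 hr at room temperature.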

[19] = molecular target: Estrogen receptor beta (Homo sapiens) (UniProt Q92731); test: qHTS assay to identify small molecule antagonists of the estrogen receptor beta (ER-beta) signaling pathway (AID 1259378; active means well fitted inhibition curve with a large enough effect in the signal ratio in the repeat runs, not every such curve was filed as active; the % refers to the signal ratio)
Procedure, shortened: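 Antagonist mode: compounds added to beta-lactamase reporter HEK293T ER-beta-UAS cells stimulated with E2 (1nM final), 16 hr at 37C. LiveBLAzer B/G FRET substrate, 2 hours room temperature, fluorescence read-out.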

Measured: Potency

Chain of Thyrotropin-releasing hormone receptor (Homo sapiens) (P34981 whole entry, looked up): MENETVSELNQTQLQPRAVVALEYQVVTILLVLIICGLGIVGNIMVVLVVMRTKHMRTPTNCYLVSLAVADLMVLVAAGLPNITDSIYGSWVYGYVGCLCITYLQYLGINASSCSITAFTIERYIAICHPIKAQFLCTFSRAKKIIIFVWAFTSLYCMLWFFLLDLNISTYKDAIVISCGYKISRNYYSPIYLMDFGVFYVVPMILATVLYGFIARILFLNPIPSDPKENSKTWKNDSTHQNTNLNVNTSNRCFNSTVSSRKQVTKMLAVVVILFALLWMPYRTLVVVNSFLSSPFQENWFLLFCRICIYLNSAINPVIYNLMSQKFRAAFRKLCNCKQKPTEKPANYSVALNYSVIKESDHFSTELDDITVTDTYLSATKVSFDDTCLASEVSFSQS
Chain of Thyrotropin receptor (Homo sapiens) (P16473 whole entry, looked up): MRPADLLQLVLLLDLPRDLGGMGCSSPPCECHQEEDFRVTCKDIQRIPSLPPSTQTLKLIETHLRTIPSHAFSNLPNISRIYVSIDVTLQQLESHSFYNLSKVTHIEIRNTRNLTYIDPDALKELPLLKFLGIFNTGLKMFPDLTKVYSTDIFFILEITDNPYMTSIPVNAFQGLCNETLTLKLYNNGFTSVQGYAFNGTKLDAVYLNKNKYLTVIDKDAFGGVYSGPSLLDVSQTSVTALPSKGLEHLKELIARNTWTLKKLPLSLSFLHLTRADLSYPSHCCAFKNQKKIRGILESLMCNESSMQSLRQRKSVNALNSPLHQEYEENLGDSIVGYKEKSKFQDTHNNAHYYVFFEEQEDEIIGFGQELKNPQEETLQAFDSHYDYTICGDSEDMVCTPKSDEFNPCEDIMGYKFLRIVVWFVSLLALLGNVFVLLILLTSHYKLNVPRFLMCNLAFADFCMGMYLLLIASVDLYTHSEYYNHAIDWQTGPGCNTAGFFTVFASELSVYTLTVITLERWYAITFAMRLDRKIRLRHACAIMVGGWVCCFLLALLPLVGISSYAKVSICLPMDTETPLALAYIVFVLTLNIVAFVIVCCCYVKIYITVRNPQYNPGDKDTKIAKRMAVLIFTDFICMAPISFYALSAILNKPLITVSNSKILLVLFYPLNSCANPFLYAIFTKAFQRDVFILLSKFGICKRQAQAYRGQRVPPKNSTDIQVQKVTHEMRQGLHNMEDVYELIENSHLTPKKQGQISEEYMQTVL
Chain of Progesterone receptor (Homo sapiens) (P06401 whole entry, looked up): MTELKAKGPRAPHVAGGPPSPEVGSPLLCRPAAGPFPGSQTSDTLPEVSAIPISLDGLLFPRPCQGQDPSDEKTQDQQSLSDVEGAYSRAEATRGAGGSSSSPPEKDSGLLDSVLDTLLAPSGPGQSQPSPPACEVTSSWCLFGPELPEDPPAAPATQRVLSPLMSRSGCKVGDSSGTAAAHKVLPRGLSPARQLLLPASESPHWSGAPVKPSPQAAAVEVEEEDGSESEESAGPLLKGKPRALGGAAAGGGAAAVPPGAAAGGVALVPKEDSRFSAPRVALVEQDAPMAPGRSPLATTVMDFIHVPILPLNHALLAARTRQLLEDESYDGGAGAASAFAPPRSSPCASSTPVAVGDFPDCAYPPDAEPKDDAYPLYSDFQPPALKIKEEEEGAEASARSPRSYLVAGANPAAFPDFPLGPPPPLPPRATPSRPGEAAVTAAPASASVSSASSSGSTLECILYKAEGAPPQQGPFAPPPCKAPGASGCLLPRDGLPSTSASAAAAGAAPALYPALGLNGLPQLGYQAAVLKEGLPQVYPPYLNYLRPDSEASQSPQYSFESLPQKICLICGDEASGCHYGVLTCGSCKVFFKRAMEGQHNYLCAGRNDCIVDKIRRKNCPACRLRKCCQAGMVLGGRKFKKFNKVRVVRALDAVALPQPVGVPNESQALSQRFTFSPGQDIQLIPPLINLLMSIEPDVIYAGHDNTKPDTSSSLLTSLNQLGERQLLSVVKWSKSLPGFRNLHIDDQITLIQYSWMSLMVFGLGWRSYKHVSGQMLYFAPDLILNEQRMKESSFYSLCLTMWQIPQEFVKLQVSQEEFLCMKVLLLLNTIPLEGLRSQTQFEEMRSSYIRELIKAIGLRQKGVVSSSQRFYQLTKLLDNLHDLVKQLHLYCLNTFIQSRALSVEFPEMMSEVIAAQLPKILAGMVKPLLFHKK
Chain of Estrogen receptor (Homo sapiens) (P03372 whole entry, looked up): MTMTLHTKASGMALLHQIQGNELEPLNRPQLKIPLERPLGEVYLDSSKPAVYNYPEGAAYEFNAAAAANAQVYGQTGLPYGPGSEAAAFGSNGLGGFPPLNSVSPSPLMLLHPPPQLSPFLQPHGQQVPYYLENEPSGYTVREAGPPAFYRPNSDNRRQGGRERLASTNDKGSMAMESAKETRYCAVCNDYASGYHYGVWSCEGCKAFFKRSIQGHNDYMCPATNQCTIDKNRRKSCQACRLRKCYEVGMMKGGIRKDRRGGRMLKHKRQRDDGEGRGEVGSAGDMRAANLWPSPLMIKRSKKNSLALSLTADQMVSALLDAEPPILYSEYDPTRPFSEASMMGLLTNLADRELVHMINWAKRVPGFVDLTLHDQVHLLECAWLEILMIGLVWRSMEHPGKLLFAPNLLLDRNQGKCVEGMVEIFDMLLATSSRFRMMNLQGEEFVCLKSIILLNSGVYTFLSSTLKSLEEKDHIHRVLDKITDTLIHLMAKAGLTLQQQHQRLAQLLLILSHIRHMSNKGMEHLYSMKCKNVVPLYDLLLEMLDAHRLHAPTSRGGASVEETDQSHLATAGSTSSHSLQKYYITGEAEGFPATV
Chain of Estrogen receptor beta (Homo sapiens) (Q92731 whole entry, looked up): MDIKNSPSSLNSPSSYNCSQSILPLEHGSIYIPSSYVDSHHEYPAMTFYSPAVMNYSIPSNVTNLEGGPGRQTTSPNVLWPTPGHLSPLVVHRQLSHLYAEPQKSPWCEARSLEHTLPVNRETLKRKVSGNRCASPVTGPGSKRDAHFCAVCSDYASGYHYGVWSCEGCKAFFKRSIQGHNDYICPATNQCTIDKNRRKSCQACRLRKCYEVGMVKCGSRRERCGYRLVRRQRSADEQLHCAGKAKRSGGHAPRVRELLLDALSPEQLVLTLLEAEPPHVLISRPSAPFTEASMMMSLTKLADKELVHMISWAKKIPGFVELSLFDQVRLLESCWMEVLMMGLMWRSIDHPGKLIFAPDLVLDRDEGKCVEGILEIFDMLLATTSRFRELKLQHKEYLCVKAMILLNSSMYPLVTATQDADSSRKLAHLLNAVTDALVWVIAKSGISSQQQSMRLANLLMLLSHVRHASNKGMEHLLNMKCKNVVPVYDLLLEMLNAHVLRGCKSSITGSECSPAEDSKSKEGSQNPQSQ
Chain of Androgen receptor (Homo sapiens) (P10275 whole entry, looked up): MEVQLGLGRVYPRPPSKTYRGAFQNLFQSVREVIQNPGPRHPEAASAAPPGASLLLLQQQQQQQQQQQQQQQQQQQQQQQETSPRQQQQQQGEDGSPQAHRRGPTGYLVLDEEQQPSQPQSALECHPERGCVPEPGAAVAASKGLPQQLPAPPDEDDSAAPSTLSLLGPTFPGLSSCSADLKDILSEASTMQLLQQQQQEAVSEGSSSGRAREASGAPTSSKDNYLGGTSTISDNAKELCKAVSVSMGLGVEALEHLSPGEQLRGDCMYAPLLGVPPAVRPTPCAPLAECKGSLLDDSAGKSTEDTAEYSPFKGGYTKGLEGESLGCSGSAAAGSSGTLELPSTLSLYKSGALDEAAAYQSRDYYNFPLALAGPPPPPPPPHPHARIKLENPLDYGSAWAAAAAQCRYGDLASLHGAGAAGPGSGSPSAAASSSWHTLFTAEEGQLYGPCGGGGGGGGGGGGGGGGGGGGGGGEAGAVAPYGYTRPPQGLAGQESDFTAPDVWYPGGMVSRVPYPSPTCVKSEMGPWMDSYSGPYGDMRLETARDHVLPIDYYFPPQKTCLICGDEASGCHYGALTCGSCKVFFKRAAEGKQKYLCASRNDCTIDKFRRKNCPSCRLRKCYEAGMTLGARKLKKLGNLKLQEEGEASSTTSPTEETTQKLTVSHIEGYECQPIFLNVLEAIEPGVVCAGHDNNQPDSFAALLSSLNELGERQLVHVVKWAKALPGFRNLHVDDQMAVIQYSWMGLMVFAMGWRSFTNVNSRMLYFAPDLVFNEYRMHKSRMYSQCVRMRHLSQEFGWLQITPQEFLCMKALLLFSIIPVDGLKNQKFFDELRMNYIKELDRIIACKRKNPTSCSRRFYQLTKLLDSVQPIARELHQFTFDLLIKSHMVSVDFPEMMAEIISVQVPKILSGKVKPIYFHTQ

O=C(Cl)c1c(Cl)cccc1Cl
not listed: [17] | [18] | [19]
inactive: all other assays above

NC(N)=NN=C(/C=C/c1ccc([N+](=O)[O-])o1)/C=C/c1ccc([N+](=O)[O-])o1
active: [1] 2.98 µM | [2] 8.41 µM | [3] 10.6 µM | [4] 23.7 µM | [8] 9.44 µM | [10] 23.7 µM | [11] 23.7 µM | [12] 23.9 µM | [13] 21.3 µM
inactive: [17] | [5] | [15] | [16]

CCCCCCCCN(C)C
not listed: [7] | [10] | [17] | [19]
inactive: all other assays above

Nc1ccc(C(=O)Nc2ccccc2N)cc1
active: [3] 0.841 µM | [17] 5.96 µM | [10] 13.3 µM
inactive: [1] | [2] | [5] | [6] | [8] | [12] | [13] | [14]

Nc1nc(N)c2nc(CNc3ccc(C(=O)N[C@@H](CCC(=O)O)C(=O)O)cc3)cnc2n1
not listed: [12] | [13] | [14] | [17] | [18]
inactive: all other assays above

C=C(C)C(=O)OCCN(C)C
not listed: [6] | [7] | [8] | [10] | [17]
inactive: all other assays above

CCOC(=O)[C@H](CCc1ccccc1)N[C@H]1CCc2ccccc2N(CC(=O)O)C1=O
active: [3] 11.9 µM | [7] 29.8 µM | [10] 21.1 µM | [11] 21.1 µM
not listed: [4] | [5] | [14] | [17] | [18] | [19]
inactive: all other assays above

CN(c1nccc(=O)[nH]1)C1CCN(c2nc3ccccc3n2Cc2ccc(F)cc2)CC1
not listed: [3] | [10] | [14] | [17] | [19]
inactive: all other assays above

C=CC(=O)OCCOC(=O)CCC(=O)O
active: [1] 61.1 µM
not listed: [5] | [17] | [19]
inactive: all other assays above
